TRHR enhancer – allosteric enhancers of human TRH receptor. 360,000 tested, 0.66% active. TRHR cells, fluo-8 calcium fluorescence, EC20 TRH enhancement. P34981. enhancement, % at 2 µM; in the data active means enhancement above about 30%
Target sequence (P34981 whole entry, looked up): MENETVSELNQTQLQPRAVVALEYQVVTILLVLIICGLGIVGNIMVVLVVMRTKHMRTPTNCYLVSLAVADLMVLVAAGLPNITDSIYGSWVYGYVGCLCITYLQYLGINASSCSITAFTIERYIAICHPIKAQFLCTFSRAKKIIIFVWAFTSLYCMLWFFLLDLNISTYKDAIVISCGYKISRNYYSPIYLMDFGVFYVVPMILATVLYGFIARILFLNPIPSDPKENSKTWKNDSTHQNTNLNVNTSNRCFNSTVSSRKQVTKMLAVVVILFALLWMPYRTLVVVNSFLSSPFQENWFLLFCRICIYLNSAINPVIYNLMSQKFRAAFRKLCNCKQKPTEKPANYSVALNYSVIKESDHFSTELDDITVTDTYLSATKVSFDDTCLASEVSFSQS
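Enhancer read-out: after compound pinning and an initial kinetic agonist-mode read, an EC20 of TRH (10 nM final) was injected and fluo-8 calcium signal (Ex 480/Em 530) followed at 1 s/cycle for 100 cycles in TRHR-expressing cells.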
TRPML1 blocker – inhibitors of human TRPML1 channel | Q9GZU1 | TRPML1-inducible cells, Ca2+ dye fluorescence, FDSS; stronger effect = lower value; inhibition of EC80 agonist-evoked calcium signal | activity change, negative = inhibition, % (no concentration beside the values) | 390,000 tested, 0.02% active | AID 624415; in the data active means activity change below about -50%; inconclusive means between about -30% and that limit;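 further: stimulus is agonist 54-4 at its EC80 concentration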
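Calcium fluorescence in TRPML1-DL cells induced overnight with Tet: a 110 s read after compound pin addition, then a 110 s antagonist read after challenge with 54-4 at 4 uM final (EC80).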
TRHR ag – activates the human TRH receptor; P34981; TRHR cells, calcium flux fluo-8, FDSS agonist mode; activation, % at 2 µM; 360,000 tested, 0.18% active; AID 493084; in the data active means activation above about 30%
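TRHR-expressing cells, plated overnight in medium with 10% serum, were loaded with fluo-8 calcium dye at room temperature. After a 10 s baseline, library compound was pin-added and calcium release was recorded kinetically (ex 480/em 530) as agonist response.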
TRPML1 ag – human mucolipin-1 channel agonism. 410,000 tested, 0.12% active. activation, % (test concentration not listed). Q9GZU1. TRPML1-expressing cells, Ca2+ dye fluorescence, FDSS; in the data active means activation above about 50%; inconclusive means mostly about 30% to 49%
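Cells: TRPML1-DL, 1X Tet inducer, ~16 h at 37 degrees C/5% CO2. Dye: ABD Ca8 no-wash + quencher, 45-90 min RT. Read: 10 s baseline, compound add, 110 s agonist phase; 54-4 EC80 (4uM final), 110 s antagonist phase.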
TRPV1 potentiator – potentiators of human vanilloid receptor 1 (TRPV1). Q8NER1. TRPV1-expressing cells, Fluo-8 calcium influx, capsaicin EC20 potentiation. potentiation, % at 8.33 µM. 320,000 tested, 0.02% active. AID 540277; in the data active means potentiation above about 80%; inconclusive means between about 30% and that limit
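Cells expressing TRPV1 were dye-loaded with Fluo-8 and read kinetically: 10 s baseline, 3 min after compound (agonist portion), then 2 min after EC20 capsaicin (allosteric enhancer portion). Calcium-bound dye fluorescence at 480/520 nm.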
TRPV1 ag – agonists of human vanilloid receptor 1 (TRPV1); Q8NER1; AID 540275; TRPV1-expressing cells, Fluo-8 calcium influx, agonist mode; 320,000 tested, 0.19% active; activation, % at 8.33 µM; in the data active means activation above about 80%; inconclusive means between about 30% and that limit
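TRPV1-expressing cells were cultured overnight at 35.5C and loaded with Fluo-8 calcium dye for 40 to 90 min at room temperature. After a 10 s baseline, compound was added and calcium influx was read kinetically for 3 min (ex 480/em 520 nm).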
A number is an active result; i = inactive; ? = inconclusive; nt = no result given; ! = not confirmed by another sample. Most compounds without a hit are left out; they make up all but 0.99% or so of the library.

SMILES	TRHR enhancer	TRPML1 blocker	TRHR ag	TRPML1 ag	TRPV1 potentiator	TRPV1 ag
Cc1ncnc2nc[nH]c12	nt	nt	nt	i	nt	nt
COc1cccc(-c2cc(C(=O)N3CCN(S(=O)(=O)c4ccc(Br)cc4)CC3)[nH]n2)c1	i	i	i	i	i	i
CCOc1ccc(C2c3cc(OC)c(OC)cc3CC(=O)N2c2ccccc2)cc1 (stereo not given)	i	-51	i	i	i	i
COc1cccc(/C=C/C(=O)Nc2ccc3[nH]c(=O)[nH]c3c2)c1	i	i	i	i	i	93.3
Cc1ccc(C(=O)NCCNS(=O)(=O)c2ccccc2)cn1	39	i	i	i	i	i
Cc1cc(C(=O)COc2cccc3cccnc23)c(C)n1C	i	i	i	i	i	i
Cc1cc(Nc2ccccc2)c2c([N+](=O)[O-])cc(C)c(C)c2n1	39	i	i	i	i	i
N#CC1=C(N)OC2=C(CC/C2=C\c2ccccc2Cl)C1c1ccccc1Cl (stereo not given)	i	i	i	i	i	i
O=C(CNC(=O)c1cccc2ccccc12)OC(C(=O)Nc1cc(C(F)(F)F)ccc1Cl)c1ccccc1 (stereo not given)	i	nt	i	nt	nt	nt
CCc1ccc(Nc2nnc(SC3CCOC3=O)s2)cc1 (stereo not given)	i	i	i	i	i	82
O=Nc1ccc(/C=C/c2ccnc3ccccc23)cc1	nt	nt	nt	i	nt	nt
Cc1cc(C(=O)COC(=O)c2ccc(O)cc2)c(C)n1CCc1ccc(F)cc1	33.3	i	i	i	i	i
COc1ccc(OC)c(C(=O)COC(=O)C(CCSC)NC(=O)COc2ccccc2)c1 (stereo not given)	i	i	i	i	i	i
CCOC(=O)N(C(=O)c1ccccc1)c1ccccc1	nt	nt	nt	i	nt	nt
Nc1cc([N+](=O)[O-])cc(N)c1N	nt	nt	nt	i	nt	nt
CNc1c(Br)cc(C=O)cc1Br	nt	nt	nt	i	nt	nt
CC1(C)CC(=O)c2c(Cc3ccccc3)noc2C1	32	i	i	i	i	i
C[N+]1(CC(=O)c2ccc(Br)cc2)CCOCC1	nt	nt	nt	i	nt	nt
CCNc1nc(N2CCOCC2)nc(N(c2ccccc2)c2ccccc2)n1	37	i	i	i	i	i
COc1cccc2c1C(=O)/C(=C/c1ccc(N(C)C)cc1)C2	nt	nt	nt	i	nt	nt
O=C(O)C1CC(c2ccc(F)cc2)=NO1 (stereo not given)	i	i	i	i	i	i
O=C1N/C(=N\S(=O)(=O)c2ccccc2)S/C1=C\c1cc([N+](=O)[O-])ccc1O	40	i	114	51	i	i
COc1ccc(C(=O)N(C)C2CCCN(Cc3ccccc3F)C2)cc1OC (stereo not given)	i	i	i	i	81.9	i
Cc1cc2nccc(/C=C/c3ccc(N(C)C)cc3)c2cc1C	nt	nt	nt	i	nt	nt
Cc1cc2c(s1)c1cnn(Cc3c(Cl)cccc3Br)c(=O)c1n2C	i	nt	i	nt	nt	nt
SMILES	TRHR enhancer	TRPML1 blocker	TRHR ag	TRPML1 ag	TRPV1 potentiator	TRPV1 ag
O=C(C[n+]1cc(Br)cc(Br)c1)c1ccc2c(c1)CCCC2	nt	nt	nt	i	nt	nt
COc1ccccc1C(=O)NC(CCSC)C(=O)OC(C)C(N)=O (stereo not given)	36	i	i	i	i	i
O=c1[nH]cnc2sc3c(c12)CCC3	33.2	i	i	i	i	i
COc1ccc(-c2nc3ccccc3nc2-c2ccccc2)cc1	i	i	i	i	i	i
Nc1[nH]c(=S)[nH]c(=O)c1N	nt	nt	nt	i	nt	nt
COc1ccc(OC)c(C(c2nnnn2CCc2ccccc2)N2CCN(c3ccccc3)CC2)c1 (stereo not given)	i	i	i	51	i	i
CC(=O)COc1coc(CN2CCN(c3ccc(F)cc3)CC2)cc1=O	31	i	i	i	i	i
CC(C)(C)OC(=O)NCC(=O)NNC(=O)c1cc2ccccc2[nH]1	i	nt	i	nt	nt	nt
COc1ccc2nc3c(cc2c1)Cn1c-3nc2ccccc2c1=O	nt	i	nt	i	nt	nt
COc1ccc(/C=C2\CCCc3c2nc2ccccc2c3C(=O)O)cc1OC	i	nt	214	nt	i	?
Cc1c(Br)cnc2ccccc12	nt	nt	nt	i	nt	nt
N#CNC(=Nc1ccccc1)SCc1ccc(C(=O)O)cc1	i	i	i	i	i	i
O=C1N/C(=N\S(=O)(=O)Cc2ccccc2)S/C1=C/c1cc([N+](=O)[O-])ccc1O	49	i	102	74	i	?
O=C(/C=C/c1cc(Br)ccc1F)Nc1cccnc1	i	i	i	i	i	80
COc1ccc(-c2noc(CSc3nc4ccccc4c(=O)n3-c3ccc(C)cc3)n2)cc1	33	i	i	i	i	i
CSCc1ccc(C(=O)N2CCCC(Nc3ccc(F)cc3)C2)o1 (stereo not given)	i	i	i	i	i	84
Cc1ccccc1S(=O)(=O)N1CCN(S(=O)(=O)c2ccc3c(c2)OCCO3)CC1	i	nt	i	nt	nt	nt
CN(CC(=O)NCc1ccccc1)Cc1ccc(Cl)cc1	33	i	i	i	i	?
CO[C@H]1/C=C\O[C@@]2(C)Oc3c(C)c(O)c4c(O)c(c(C=NN5CCN(C6CCCC6)CC5)c(O)c4c3C2=O)NC(=O)C(C)=CC=C[C@H](C)[C@H](O)[C@@H](C)[C@@H](O)[C@@H](C)[C@H](OC(C)=O)[C@H]1C	nt	nt	nt	i	nt	nt
CCN1C(=O)N/C(=C/c2ccc(C)o2)C1=O	i	i	i	i	i	i
COc1cc2nc(C#N)nc(N)c2cc1OC	nt	nt	nt	i	nt	nt
CC(=O)Nc1sc(/C(C#N)=C\c2cccc(Cl)c2)nc1-c1ccc(C)cc1	i	i	67	77	i	?
CCc1ccc2oc(-c3cccc(NC(=O)COc4ccccc4Cl)c3)nc2c1	43.3	i	i	i	nt	nt
COc1cc(N2Cc3ccccc3C2)ccc1C=O	i	i	i	i	94	i
CN(C)c1ccc(/C=C/N2C=CCc3c2ccc2ccccc32)cc1	nt	nt	nt	i	nt	nt
SMILES	TRHR enhancer	TRPML1 blocker	TRHR ag	TRPML1 ag	TRPV1 potentiator	TRPV1 ag
Cc1ccccc1OCC(O)CN1CCN(CC(O)COc2ccccc2C)CC1 (stereo not given)	i	i	i	i	i	i
CCN(CC)C1=NS(=O)(=O)c2cc([N+](=O)[O-])ccc21	34	i	i	i	i	i
O=[S+]([O-])(c1ccc2c(c1)OCCO2)N1CCN([S+](=O)([O-])c2ccccc2Br)CC1	i	nt	i	nt	nt	nt
CC[C@@H]1CCC[C@@H](O)[C@@H](C)C(=O)O[C@H](C)[C@@H](C)C/C=C(C)/C(OC)=C\C(=O)N(C)C([C@@H](C)CC)C(=O)N(C)[C@@H](C(C)C)C(=O)N(C)[C@@H](COC)C(=O)N2CCC[C@H]2C(=O)N(C)[C@@H](C(C)C)C(=O)N2CCC[C@H]2C(=O)O1 (stereo not given in full)	nt	nt	nt	51	nt	nt
C=CCN(CC(=O)NC1CCS(=O)(=O)C1)S(=O)(=O)c1ccccc1C(F)(F)F (stereo not given)	31	i	i	i	i	i
COc1ccccc1NC(=O)C(OC(=O)CNC(=O)c1ccccc1)c1ccccc1 (stereo not given)	i	nt	i	nt	nt	nt

Screening results as filed in PubChem BioAssay.
